“And” between values parts separate entries of the source, which are not always exact repeats. Equal values may be shown once. Some compounds were tested as several samples or in several runs, with calls that do not always agree. The source made the active and inactive calls. Rule for the calls: active = hit-call score of the fitted dose curve at least 0.9, where 1 is the maximum; inactive = score below 0.9.
How the values were obtained:
[1] = ATG_AP_1_CIS: Attagene CIS-FACTORIAL HepG2 Assay for human Activator Protein 1 (AP-1) (AID 2282931); conditions: HepG2 Attagene cis-factorial AP-1 reporter mRNA; actives raise or lower the signal
In short: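 Multiplexed HepG2 reporter assay, 24 h dosing. mRNA induction detected by RT-PCR plus capillary electrophoresis. Activity fitted in both directions against DMSO.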

[2] = ATG_AP_2_CIS: Attagene CIS-FACTORIAL HepG2 Assay for human Activator Protein 2 (AP-2) (AID 2282932); conditions: HepG2 AP-2 cis-reporter, Attagene transcription factor profiling; actives raise or lower the signal
In short: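 HepG2, transient MRTU transfection, cis-regulated reporters; 24 h compound exposure; RNA isolated, RT-PCR, 6-FAM labelling, HpaI digest, CE fluorescence. DMSO = negative control/baseline, bidirectional fit.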

[3] = ATG_BRE_CIS: Attagene CIS-FACTORIAL HepG2 Assay for human Bone Morphogenetic Protein (BMP) Response Element (BRE) (AID 2282933); conditions: HepG2 BMP response element reporter, Attagene transcription factor profiling; actives raise or lower the signal
In short: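 A HepG2 multiplex reporter system measured inducible reporter mRNA 24 h post-dosing. Detection: RT-PCR, 6-FAM primer extension, HpaI digestion, capillary electrophoresis. Activity fitted bidirectionally relative to DMSO.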

[4] = target: Transcription factor E2F1 (Homo sapiens) (UniProt Q01094); test: ATG_E2F_CIS: Attagene CIS-FACTORIAL HepG2 Assay for human E2F Transcription Factor 1 (AID 2282935); conditions: HepG2 Attagene cis-reporter, E2F reporter RNA transcripts; actives raise or lower the signal
In short: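 Cis-element reporter mRNA induction in transiently transfected HepG2, 24 h exposure. Activity fitted in both directions relative to DMSO negative control.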

[5] = ATG_M_61_CIS: Attagene CIS-FACTORIAL HepG2 Assay for M61 Transcription Factor (Internal Marker) (AID 2282937); conditions: HepG2 Attagene CIS-FACTORIAL M61 internal marker reporter; actives raise or lower the signal
In short: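 Endogenous transcription factor activity in HepG2 is read through transiently transfected cis-element reporter units. After 24 h dosing, RNA undergoes reverse transcription, PCR and primer extension with 6-FAM before capillary electrophoresis; DMSO-referenced bidirectional fit.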

[6] = ATG_EGR_CIS: Attagene CIS-FACTORIAL HepG2 Assay for human Early Growth Response 1 (EGR1) (AID 2282938); conditions: HepG2 Attagene CIS-FACTORIAL EGR reporter mRNA; actives raise or lower the signal
In short: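 Activity is taken as induction or loss of reporter mRNA versus DMSO, fitted bidirectionally. Transcripts from cis-regulated reporter units in transiently transfected HepG2 were measured after 24 h by RT-PCR with capillary electrophoresis.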

[7] = ATG_M_19_CIS: Attagene CIS-FACTORIAL HepG2 Assay for M19 Transcription Factor (Internal Marker) (AID 2282939); conditions: HepG2 Attagene CIS-FACTORIAL M19 internal marker reporter; actives raise or lower the signal
In short: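 Chemical-treated HepG2 (24 h) with MRTU constructs; reporter transcripts detected by fluorescent RT-PCR fragment analysis on capillary electrophoresis. Internal background marker, DMSO as baseline.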

[8] = ATG_ERE_CIS: Attagene CIS-FACTORIAL HepG2 Assay for Estrogen Response Element (ERE) (AID 2282940); conditions: HepG2 ERE cis-reporter, Attagene RNA transcript; actives raise or lower the signal
In short: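 Human liver cells (HepG2) bearing transiently transfected, promoter-regulated reporter units were exposed 24 h. Reporter mRNA induction was detected by capillary electrophoresis of labelled RT-PCR products and fitted bidirectionally to DMSO.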

[9] = ATG_Ets_CIS: Attagene CIS-FACTORIAL HepG2 Assay for human Erythroblast Transformation Specific (ETS) (AID 2282941); conditions: HepG2 ETS cis-reporter transcription, actives raise or lower the signal
In short: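 Human HepG2 hepatoma cells were transiently transfected with promoter-driven reporter constructs and treated for 24 hours. Reporter transcripts were quantified by RT-PCR with fluorescent primer extension; bidirectional curve fitting used DMSO as reference.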

[10] = target: Hepatocyte nuclear factor 3-beta (Homo sapiens) (UniProt Q9Y261); test: ATG_FoxA2_CIS: Attagene CIS-FACTORIAL HepG2 Assay for human Forkhead box A2 (FOXA2) (AID 2282942); conditions: HepG2 cis-reporter transcription factor activity, 24 h; actives raise or lower the signal
In short: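 Reporter transcript induction is measured by fluorescence after capillary electrophoresis of RT-PCR products from HepG2 cells exposed 24 h. Cis-regulated reporter units report endogenous factor activity; curves fitted both directions against DMSO.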

[11] = ATG_FoxO_CIS: Attagene CIS-FACTORIAL HepG2 Assay for human Forkhead box O (FoxO) (AID 2282943); conditions: HepG2 Attagene cis-reporter, FoxO element, mRNA; actives raise or lower the signal
In short: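 Endogenous transcription factor activity read from multiplexed cis-promoter reporter transcripts in transiently transfected HepG2, 24 h after dosing. Reporter RNA measured via RT-PCR plus capillary electrophoresis of FAM-labeled products; gain or loss relative to DMSO.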

[12] = ATG_GATA_CIS: Attagene CIS-FACTORIAL HepG2 Assay for human GATA Binding Protein (AID 2282944); conditions: HepG2 GATA cis-element reporter, Attagene multiplex mRNA; actives raise or lower the signal
In short: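 Transfected cis-reporter HepG2 cells were treated with chemicals for 24 hours. Total RNA was then converted to cDNA, amplified with reporter-specific primers and analysed by fluorescent capillary electrophoresis, using DMSO-treated wells as baseline.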

[13] = ATG_GLI_CIS: Attagene CIS-FACTORIAL HepG2 Assay for human Zinc Finger Protein GLI1 (AID 2282945); conditions: HepG2, Attagene cis-factorial reporter mRNA, GLI element; actives raise or lower the signal
In short: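 Bidirectional curve fits relative to DMSO, using reporter mRNA levels from RT-PCR plus capillary electrophoresis. Cells were HepG2 transiently carrying cis-regulated reporter constructs, harvested 24 h after dosing.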

[14] = target: Bile acid receptor (Homo sapiens) (UniProt Q96RI1); test: ATG_IR1_CIS: Attagene CIS-FACTORIAL HepG2 Assay for human Nuclear Receptor Subfamily 1 Group H Member 4 (NR1H4), IR1 submotif (AID 2282946); conditions: IR1 reporter transcription, actives raise or lower the signal
In short: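 Cells (human HepG2) carry transiently transfected cis-promoter reporter transcription units. Compounds are incubated 24 h, total RNA is reverse-transcribed and amplified, and labelled fragments are resolved by capillary electrophoresis. Curves use DMSO as baseline.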

[15] = ATG_GRE_CIS: Attagene CIS-FACTORIAL HepG2 Assay for human Glucocorticoid Response Elements (GRE) (AID 2282947); conditions: HepG2 GRE cis-reporter, Attagene multiplex mRNA; actives raise or lower the signal
In short: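 Transient MRTU transfection of human HepG2 liver cells; cis-regulated reporters report endogenous factors. 24 h dosing → RNA isolation → RT-PCR → 6-FAM primer extension → HpaI cut → CE fragment analysis. Bidirectional fit, DMSO negative control.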

[16] = ATG_ISRE_CIS: Attagene CIS-FACTORIAL HepG2 Assay for human Interferon Regulatory Factor 1 (IRF1) binding to an Interferon-Stimulated Response Element (ISRE) (AID 2282948); conditions: HepG2 ISRE cis-reporter (Attagene), mRNA transcription readout; actives raise or lower the signal
In short: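 Cell-based cis-reporter assay; HepG2; 24 h exposure; reporter mRNA by RT-PCR plus capillary electrophoresis fluorescence; activity in either direction scored relative to DMSO.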

[17] = ATG_M_06_CIS: Attagene CIS-FACTORIAL HepG2 Assay for M06 Transcription Factor (Internal Marker) (AID 2282950); conditions: HepG2 Attagene CIS-FACTORIAL M06 internal marker reporter; actives raise or lower the signal
In short: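 Cells (HepG2, transiently carrying cis-driven reporter units) receive chemical for 24 h before RNA isolation. Reporter cDNA is PCR-amplified, FAM-labelled by primer extension, HpaI-digested and sized on a capillary analyser.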

[18] = ATG_E_Box_CIS: Attagene CIS-FACTORIAL HepG2 Assay for human Enhancer Box (E-box) (AID 2282936); conditions: HepG2 E-box cis-reporter transcription, actives raise or lower the signal
In short: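 Cells: HepG2 (human liver), transient MRTU transfection. Exposure 24 h. RNA → oligo(dT) RT → PCR → 6-FAM label → HpaI → CE. Activity fitted both directions relative to DMSO.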

[19] = ATG_M_32_CIS: Attagene CIS-FACTORIAL HepG2 Assay for M32 Transcription Factor (Internal Marker) (AID 2282949); conditions: HepG2 Attagene cis-factorial M32 reporter, mRNA; actives raise or lower the signal;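 note: background control marker of the multiplexed CIS panel rather than a real target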
In short: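 HepG2 cells transiently transfected with multiplexed cis-regulated reporter units, dosed 24 h. Reporter mRNA quantified by RT-PCR, 6-FAM labelling, HpaI digestion and capillary electrophoresis; bidirectional fit vs DMSO.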

[20] = target: Retinoic acid receptor alpha (Homo sapiens) (UniProt P10276); test: ATG_DR5_RAR_CIS: Attagene CIS-FACTORIAL HepG2 Assay for human Retinoic Acid Receptor Alpha (RARE), DR5 submotif (AID 2282934); conditions: HepG2 Attagene cis-factorial RARE DR5 reporter, mRNA; actives raise or lower the signal;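 for AC50: reporter responds to endogenous RAR alpha beta and gamma in HepG2 not RARA alone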
In short: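 Reporter transcripts from a DR5-regulated unit, measured via RT-PCR plus capillary electrophoresis, reflect endogenous RAR activity in transiently transfected human HepG2 liver cells. Exposure lasted 24 h; gain or loss of signal scored against DMSO.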

Measured: AC50

Sequence of Bile acid receptor (Homo sapiens) (Q96RI1 whole entry, looked up, the tested form may be a part): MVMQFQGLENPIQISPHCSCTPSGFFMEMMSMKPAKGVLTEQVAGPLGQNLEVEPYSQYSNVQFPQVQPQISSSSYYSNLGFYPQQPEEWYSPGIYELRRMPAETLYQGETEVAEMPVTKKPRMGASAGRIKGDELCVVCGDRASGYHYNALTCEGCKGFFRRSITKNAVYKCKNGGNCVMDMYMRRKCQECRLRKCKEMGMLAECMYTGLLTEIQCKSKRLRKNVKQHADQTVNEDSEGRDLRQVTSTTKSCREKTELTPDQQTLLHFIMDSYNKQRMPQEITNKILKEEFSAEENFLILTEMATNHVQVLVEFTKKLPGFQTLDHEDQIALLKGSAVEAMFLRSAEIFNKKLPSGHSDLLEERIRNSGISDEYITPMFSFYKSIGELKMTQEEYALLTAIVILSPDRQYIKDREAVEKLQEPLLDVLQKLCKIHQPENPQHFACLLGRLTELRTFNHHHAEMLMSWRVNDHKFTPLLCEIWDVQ
Sequence of Hepatocyte nuclear factor 3-beta (Homo sapiens) (Q9Y261 whole entry, looked up): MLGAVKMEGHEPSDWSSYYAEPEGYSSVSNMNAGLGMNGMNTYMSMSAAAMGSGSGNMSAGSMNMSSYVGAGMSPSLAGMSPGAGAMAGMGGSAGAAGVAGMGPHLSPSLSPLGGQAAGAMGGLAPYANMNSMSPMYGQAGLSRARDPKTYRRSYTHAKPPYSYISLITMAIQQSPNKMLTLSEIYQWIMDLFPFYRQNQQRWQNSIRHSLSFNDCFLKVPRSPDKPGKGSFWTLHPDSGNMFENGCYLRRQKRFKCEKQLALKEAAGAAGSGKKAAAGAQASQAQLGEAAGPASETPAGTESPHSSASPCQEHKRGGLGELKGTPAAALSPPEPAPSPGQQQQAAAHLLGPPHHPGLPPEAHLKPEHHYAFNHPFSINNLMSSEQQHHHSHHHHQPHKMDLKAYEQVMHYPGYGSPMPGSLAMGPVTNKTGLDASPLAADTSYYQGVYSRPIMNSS
Sequence of Transcription factor E2F1 (Homo sapiens) (Q01094 whole entry, looked up): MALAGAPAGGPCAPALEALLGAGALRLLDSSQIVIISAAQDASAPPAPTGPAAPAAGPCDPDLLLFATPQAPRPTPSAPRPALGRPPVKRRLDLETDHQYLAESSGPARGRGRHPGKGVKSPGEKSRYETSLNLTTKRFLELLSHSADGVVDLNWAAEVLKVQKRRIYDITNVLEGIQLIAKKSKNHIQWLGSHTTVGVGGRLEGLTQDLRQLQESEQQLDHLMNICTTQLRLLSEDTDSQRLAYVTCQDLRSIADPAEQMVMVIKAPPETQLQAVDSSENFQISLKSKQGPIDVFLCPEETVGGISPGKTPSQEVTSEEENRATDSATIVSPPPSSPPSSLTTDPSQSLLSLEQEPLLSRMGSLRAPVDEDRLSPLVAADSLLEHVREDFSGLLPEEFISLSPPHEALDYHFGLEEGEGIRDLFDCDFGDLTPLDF
Sequence of Retinoic acid receptor alpha (Homo sapiens) (P10276 whole entry, looked up): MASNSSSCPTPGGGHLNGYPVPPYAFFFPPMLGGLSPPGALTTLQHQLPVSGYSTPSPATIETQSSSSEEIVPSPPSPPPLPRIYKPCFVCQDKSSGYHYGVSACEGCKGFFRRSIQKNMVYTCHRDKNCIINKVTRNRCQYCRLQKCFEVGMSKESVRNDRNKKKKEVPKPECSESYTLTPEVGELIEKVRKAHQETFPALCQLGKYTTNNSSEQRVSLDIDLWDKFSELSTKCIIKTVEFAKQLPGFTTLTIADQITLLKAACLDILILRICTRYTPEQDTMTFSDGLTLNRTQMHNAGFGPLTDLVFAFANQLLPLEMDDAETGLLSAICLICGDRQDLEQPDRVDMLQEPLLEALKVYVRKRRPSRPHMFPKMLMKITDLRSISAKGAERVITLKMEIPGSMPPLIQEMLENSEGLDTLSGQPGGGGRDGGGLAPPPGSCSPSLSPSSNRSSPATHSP

BrCC(Br)c1ccccc1 (configuration not stated)
not listed: [18] | [19] | [20]
inactive: all other assays above

Cc1ccc(OP(=O)(Oc2ccc(C)cc2C)Oc2ccc(C)cc2C)c(C)c1
active: [18] 25.1 µM | [8] 5.48 µM | [13] 25.7 µM
not listed: [5] | [12] | [20]
inactive: all other assays above

C#CCOC(=O)/C=C(C)/C=C/CC(C)CCCC(C)C (configuration not stated)
active: [1] 55.3 µM
not listed: [5] | [7] | [12] | [20]
inactive: all other assays above

NC(=O)c1ccc(N)nc1
active: [9] 100 µM
not listed: [6] | [19] | [20]
inactive: all other assays above

O=c1nc(O)n(Cl)c(=O)n1Cl
not listed: [5] | [8] | [14] | [17] | [18] | [20]
inactive: all other assays above

c1csc(-c2ccc(-c3cccs3)s2)c1
active: [1] 8.14 µM | [6] 3.02 µM | [8] 7.65 µM | [10] 4.46 µM | [16] 3.41 µM
not listed: [12] | [17] | [20]
inactive: all other assays above

FC(F)OCC(F)(F)C(F)(F)F
not listed: [20]
inactive: all other assays above

Nc1nc(=S)[nH][nH]1
not listed: [12] | [14] | [17] | [20]
inactive: all other assays above

CN(C)C(=S)S
active: [1] 25.9 µM
not listed: [5] | [8] | [14] | [15] | [18] | [19] | [20]
inactive: all other assays above

CCOC(=O)CCN(SN(C)C(=O)Oc1cccc2c1OC(C)(C)C2)C(C)C
active: [1] 151 µM | [3] 163 µM | [14] 100 µM
not listed: [6] | [19] | [20]
inactive: all other assays above

O=c1oc2ccccc2c(O)c1C(CC(O)c1ccc(-c2ccc(Br)cc2)cc1)c1ccccc1 (configuration not stated)
active: [1] 7.97 µM and 57.9 µM | [2] 54.8 µM and 48.2 µM | [18] 54.6 µM | [13] 46.3 µM | [14] 50.1 µM and 43.6 µM | [16] 24.9 µM
inactive: [3] | [18] | [5] | [8] | [9] | [10] | [11] | [12] | [13] | [15] | [16] | [19] | [17]

c1ccc2sc(SNC3CCCCC3)nc2c1
active: [1] 52.1 µM | [2] 149 µM | [13] 159 µM
not listed: [12] | [17] | [20]
inactive: all other assays above

Cl[C@H]1OCCO[C@@H]1Cl
not listed: [8] | [12] | [18] | [19] | [20]
inactive: all other assays above

CC1(C)[C@H](C(=O)O[C@H](C#N)c2cccc(Oc3ccccc3)c2)[C@@H]1/C=C(\Cl)C(F)(F)F
not listed: [3] | [8] | [20]
inactive: all other assays above

OCCCCO
not listed: [3] | [6] | [8]
inactive: all other assays above

Cc1ccccc1OP(=O)(Oc1ccccc1)Oc1ccccc1
active: [1] 47.9 µM | [20] 32 µM | [4] 57.2 µM | [8] 7.35 µM | [14] 23.7 µM | [16] 7.35 µM
not listed: [3]
inactive: all other assays above
